Compounds with a hit are over-represented: about 1.5% of the library has one in this group of screens.
FEN1 inhibitor: human FEN1 inhibition. hit rate 0.35% among 390,000. Recombinant FEN1 flap cleavage, fluorescence, 15 min. Potency, µM (doses to about 114 µM), for the others: top-dose activity change, negative = inhibition, usual class: inhibitors. P39748; further: potency means the concentration at half of the fitted maximal effect; nearly all actives have a fitted effect of over 65% in size
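Steps: FEN1 (10 nM) dispensed; compound added by pin tool; 15 min at room temperature; substrate added to 50 nM final; reads at 0 min and 15 min; data normalized and fitted (four-parameter Hill).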
BLM inh: blocks DNA unwinding by human BLM helicase | P54132 | recombinant BLM DNA unwinding, fluorescence dequenching | Potency, µM (doses to about 56.1 µM), without a hit: at the top dose activity change, negative = inhibition, actives largely listed as inhibitors | hit rate 0.2% among 350,000;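 further: potency means the concentration at half of the fitted maximal effect; plate controls were vehicle for no effect and no enzyme for full effect; nearly all actives have a fitted effect of over 35% in size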
RECQ1 helicase: inhibitors of human RECQ1 DNA helicase | P46063 | RECQ1 DNA unwinding, red fluorescence kinetic read | Potency, µM (highest dose often 57.3 µM), for inactives: at the highest dose activity, negative = inhibition, usual class: inhibitors | hit rate 0.54% among 240,000;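 further: potency means the concentration at half of the fitted maximal effect; plate controls were vehicle for no effect and no enzyme for full effect; nearly all actives have a fitted effect of over 30% in size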
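RECQ1T1 50 nM; forked duplex (20 bp + 30-nt ss tails) 200 nM, ATP 2 mM final; pH 8.0, 2 mM MgCl2, 2.5 ug/ml poly(dI-dC); 15 min compound preincubation; discontinuous kinetic read over 2 h at RT.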
APE1 inh: inhibitors of human APE1 endonuclease | P27695 | recombinant APE1, TAMRA/BHQ-2 abasic DNA cleavage fluorescence | Potency, µM (doses to about 65.8 µM), for the others: at the highest dose activity change, negative = inhibition, hits mostly inhibitors | hit rate 0.35% among 350,000 | AID 2517;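 further: potency means the concentration at half of the fitted maximal effect; plate controls were vehicle for no effect and reference inhibitor for full effect; nearly all actives have a fitted effect of over 55% in size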
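Endonuclease cleavage of a quenched abasic-site DNA duplex (50 nM) by APE1 (0.75 nM) was tracked by TAMRA dequenching. Compounds were preincubated with enzyme 15 min at room temperature; data normalized to buffer-only and DMSO wells plus NSC13755 control.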
KAT2A inh: inhibitors of human GCN5L2 histone acetyltransferase. Q92830. GCN5L2 HAT assay, ThioGlo1 CoA-SH fluorescence. AID 504327. Potency, µM (highest dose often 58.9 µM), for inactives: top-dose activity change, negative = inhibition, hits mostly inhibitors. hit rate 0.21% among 390,000; further: potency means the concentration at half of the fitted maximal effect
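Enzyme at 20nM final was mixed with library compounds for 15 min at room temperature. Peptide H3(1-25) at 75uM, acetyl-CoA at 70uM and ThioGlo1 at 50uM were then added. Plates were read immediately and after 20 min (Ex340nm/Em540nm).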
PI5P4K alpha inh: blocks human PI5P4K alpha kinase activity | PI5P4Kalpha enzyme, ADP-Glo luminescence, 60 min; hits give low values | hit rate 1.2% among 330,000 | P48426 | max response, %; active means max response of -50% or lower; inconclusive means between -30% and -50%; inactive means -30% or higher; further: value at the top dose of about 77 µM
Target sequence (P48426 whole entry, looked up): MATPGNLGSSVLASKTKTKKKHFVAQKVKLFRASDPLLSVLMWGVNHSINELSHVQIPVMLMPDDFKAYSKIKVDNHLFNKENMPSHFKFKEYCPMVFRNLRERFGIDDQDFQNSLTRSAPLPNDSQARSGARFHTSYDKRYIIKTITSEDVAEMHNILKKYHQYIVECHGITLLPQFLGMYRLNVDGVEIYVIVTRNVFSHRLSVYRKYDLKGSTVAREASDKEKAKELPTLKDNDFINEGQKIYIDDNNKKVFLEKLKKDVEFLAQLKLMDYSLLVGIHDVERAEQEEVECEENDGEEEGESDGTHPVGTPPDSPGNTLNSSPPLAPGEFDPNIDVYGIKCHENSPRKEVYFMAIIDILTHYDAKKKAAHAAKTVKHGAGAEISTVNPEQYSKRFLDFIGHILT
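ADP-Glo luminescence end-point read after a 60 min room-temperature kinase reaction of PI5P4Kalpha plus substrate, initiated with ATP at 5 microM final. Buffer: 0.038 M HEPES pH 7.4, EGTA, 0.1% CHAPS, 5% DMSO.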
ADP-Glo counter: ADP-Glo luciferase interference, PI5P4K counter-screen; ADP-Glo detection counter-screen, luciferase luminescence, no enzyme; shares compounds with PI5P4K alpha inh; 1,100 tested, under 10 active; AID 743285; Potency, µM (series often up to 76.9 µM), inactives show at the top dose activity change, negative = inhibition, actives largely listed as inhibitors
* = called active by the depositor; ? = inconclusive; · = no result given. Unless noted, the call rests on the fitted dose curve; in most records, active means well fitted curve in the direction sought with a large enough effect; inconclusive means small, poorly fitted or top-dose-only effect, or another doubt; inactive means no such curve, though single readings can be large; an effect the other way counts as inactive or inconclusive. Unless noted, on the % scale 0 is the no-effect control and ±100 the full control effect.

SMILES	FEN1 inhibitor	BLM inh	RECQ1 helicase	APE1 inh	KAT2A inh	PI5P4K alpha inh	ADP-Glo counter
COC(=O)C1=Nc2ccccc2/C1=C\c1c(O)n(-c2ccc(OC)cc2)c(=O)[nH]c1=O	-14%	-2%	-19%	-4%	-23%	·	·
CCOC(=O)Nc1ccc(NCc2ccc(F)cc2)nc1N	?	·	-5%	?	-21%	-50*	-5%
COc1ccc(C(c2nnnn2-c2ccc3c(c2)OCCO3)N2CCC(n3c(=O)[nH]c4ccccc43)CC2)cc1 (configuration not stated)	·	·	·	·	·	-3	4%
COC(=O)C1=C(c2ccc(F)cc2F)C[C@@H]2CC[C@H]1N2C(=O)NC1Cc2ccccc2C1	-16%	·	·	5%	-8%	-84*	-2%
Cc1cc(/C=C/c2ccnc3ccccc23)ccc1N(CCCl)CCCl	-33%	·	·	·	·	·	·
O=C1NC(=O)C(=Cc2ccccc2OCCOc2ccc([N+](=O)[O-])cc2)C(=O)N1	?	-10%	-9%	13%	-1%	?	·

High-throughput results (PubChem)
